The record followed here is PubChem BioAssay (NCI).

This is part of a sample that, as a whole, favours compounds with a hit. Of some 83,000 tested, about 20% had one in any assay.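 A percent growth of 40 corresponds to 60% growth inhibition; 0 means no net growth; -100 means all cells died. Active threshold: below 10.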 Activity calls are given as the source filed them.

This experiment deals with K-562 leukemia. Kind of experiment: NCI-60 one-dose screen, 48 h (100 = growth as untreated, 0 = no growth, -100 = all killed). The following applies: 10 µM unless noted.
As for `C=C(C)[C@@H]1CC[C@]2(C(=O)OC)CC[C@]3(C)[C@H](CC[C@@H]4[C@@]5(C)C/C(=C/c6cccc(I)c6)C(=O)C(C)(C)[C@@H]5CC[C@]43C)[C@@H]12`, the growth is 96.9% (inactive). Take `N#Cc1c(-c2ccc(Cl)cc2)nc(NN=Cc2ccco2)nc1N1CCOCC1`: the growth was 104% (inactive). Regarding `C=CC(=O)Nc1cccc(Nc2nc(SC)nc(-c3cccc([N+](=O)[O-])c3)c2C#N)c1`, the growth is 46.5% (inactive). Consider `COc1ccc(/C=C/C(=O)c2ccc(O)c(CN3CCN(c4cc5c(cc4F)c(=O)c(C(=O)O)cn5C4CC4)CC3)c2)cc1`, for which the growth is 20.3% (inactive). For `COc1cc2nc(N3CCCC3)nc(Nc3ccccc3)c2cc1OC`, the growth is -11.6% (active).

In the case of `COc1cccc(-c2nc3sccn3c2-c2ccnc(NCCNS(=O)(=O)c3ccccc3)c2)c1`, the growth is 11.1% (inactive). As for `COc1cc(/C=C/C(=O)c2c(C)oc3nc[nH]c(=O)c23)cc(OC)c1OC`, the figure is 45.2% (inactive).

For `C=C(C)[C@@H]1CC[C@]2(C(=O)OC)CC[C@]3(C)[C@H](CC[C@@H]4[C@@]5(C)C/C(=C/c6ccc(OC)cc6)C(=O)C(C)(C)[C@@H]5CC[C@]43C)[C@@H]12`, the growth was 3.32% (active).

With `O=S(=O)(Nc1ccc(I)cc1F)c1ccc(-c2cnc(C3CC3)o2)cc1`, the growth was 13.2% (inactive). Consider `COc1cc2nc(N3CCCC3)nc(NCCc3ccccc3)c2cc1OC`, for which the growth was -19.3% (active). Consider `COc1ccc(Nc2nc(SC)nc(-c3cccc([N+](=O)[O-])c3)c2C#N)cc1`, for which the growth is 93.6% (inactive). For the compound `COc1cc(CNc2oc(-c3ccccc3)c(-c3ccccc3)c2C#N)cc(CN2CCN(C)CC2)c1O`, the growth was -9.86% (active).
